SMILES strings stand for the structures. Results filed as inconclusive are left out. A call without a number means that no potency is given here. The source made the active and inactive calls. Calls come from the whole dose curve; as a rule, active = well fitted curve in the direction sought with a large enough effect in the repeat runs; inconclusive = weak or mixed curves; inactive = no such curve, though single readings can be large; an effect the other way counts as inactive or inconclusive.

Tested on in one experiment: not listed separately
Nature of the experiment: qHTS assay to identify small molecule antagonists of the estrogen receptor alpha (ER-alpha) signaling pathway using the BG1 cell line - cell viability counter screen (AID 743081).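 Note: compound given together with 17beta-estradiol as the ER stimulus; nearly all actives have a fitted effect of over 45% in size.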 The settings on record: BG1Luc4E2 viability, CellTiter-Fluor, 22 h; series mostly up to 70.3 µM. (In qHTS, concentration-response curves come from the screen itself.)
In the case of `CCC(NC(C)C)C(O)c1ccc(O)c(O)c1` (stereo unspecified), the Potency entry was “inactive”.
The same measure, in the same setting: then `CCCOC(=O)c1ccc(O)cc1`, with “inactive”.
In the case of `CC12CCC(C[N+](C)(CCC[N+](C)(C)C)C1)C2(C)C` (stereo unspecified), the Potency entry is “inactive”.
Same read-out and setting: then `COc1ccc(/C=N/NC(=O)c2ccncc2)c(C(=O)O)c1OC`, with “inactive”; and `O=C1[O][Bi][O]c2ccccc21`, with “inactive”.
With `CC(=NCc1ccccc1)c1ccccc1O`, the Potency entry is “inactive”.
On to `C[C@H](NCCc1ccc(O)cc1)[C@H](O)c1ccc(O)cc1`, for which the Potency entry is “inactive”.
`CCCC(CCC)C(=O)OC1C[C@H]2CC[C@@H](C1)[N+]2(C)C` (stereo partly specified): the Potency entry is “inactive”.
With `CC(C)(S)C(=O)N[C@@H](CS)C(=O)O`, the Potency result is “inactive”.
Turning to `NC(=O)[C@H]1O[C@@H](O)[C@H](O)[C@@H](O)[C@@H]1O`, the Potency result is “inactive”.
As to `CCN(CC)C(=O)c1cccnc1`, the Potency result was “inactive”.
Take `CC(C)(COP(=O)(O)OP(=O)(O)OC[C@H]1O[C@@H](n2cnc3c(N)ncnc32)[C@H](O)[C@@H]1OP(=O)(O)O)C(O)C(=O)NCCC(=O)NCCS` (stereo partly specified): the Potency result was “inactive”.
The same measure, in the same setting: then `c1ccc2cc3c4ccccc4c4ccccc4c3cc2c1`, with “inactive”; and `C[S+](CC[C@H](N)C(=O)O)C[C@H]1O[C@@H](n2cnc3c(N)ncnc32)[C@H](O)[C@@H]1O` (stereo partly specified), with “inactive”; and `CC(C)(C)C(=O)OCC(=O)[C@H]1CC[C@H]2[C@@H]3CCC4=CC(=O)CC[C@]4(C)[C@H]3CC[C@]12C`, with “inactive”.
Still for that read-out and setting: then `CC(=O)Nc1ccc(OC(C)=O)cc1`, with “inactive”; and `C=CC(N)CCC(=O)O` (stereo unspecified), with “inactive”.
Same read-out and setting: then `Cc1c(N)nc([C@H](CC(N)=O)NC[C@H](N)C(N)=O)nc1C(=O)N[C@H](C(=O)N[C@H](C)[C@@H](O)[C@H](C)C(=O)N[C@H](C(=O)NCCc1nc(-c2nc(C(=O)NCCCCN=C(N)N)cs2)cs1)[C@@H](C)O)[C@@H](O[C@@H]1O[C@@H](CO)[C@@H](O)[C@H](O)[C@@H]1O[C@H]1O[C@H](CO)[C@@H](O)[C@H](OC(N)=O)[C@@H]1O)c1cnc[nH]1`, with “inactive”.
On to `CCOC(=O)COc1ccc2c(=O)cc(-c3ccccc3)oc2c1`, for which the Potency entry is “inactive”.
Take `CO/N=C(\C(=O)N[C@@H]1C(=O)N2C(C(=O)[O-])=C(C[n+]3ccc(N)n3CCO)CS[C@H]12)c1csc(N)n1`: the Potency result was “inactive”.
Regarding `NC(=O)CC[C@@H]1NC(=O)[C@H](Cc2ccccc2)NC(=O)[C@H](Cc2ccc(O)cc2)NC(=O)[C@@H](N)CSSC[C@@H](C(=O)N2CCC[C@H]2C(=O)N[C@@H](CCCN=C(N)N)C(=O)NCC(N)=O)NC(=O)[C@H](CC(N)=O)NC1=O`, the Potency result is “inactive”.
As to `Cc1onc(-c2c(F)cccc2Cl)c1C(=O)N[C@@H]1C(=O)N2[C@@H]1SC(C)(C)[C@@H]2C(=O)O`, the Potency entry was “inactive”.

The target of the next experiment is Aromatase (Homo sapiens) (UniProt P11511). Nature of the experiment: qHTS assay to identify aromatase inhibitors (AID 743083). Note: nearly all actives have a fitted effect of over 55% in size. As to conditions: MCF-7 aro ERE, testosterone-driven ERE luciferase, 24 h; series mostly up to 70.3 µM.
Chain of Aromatase (Homo sapiens) (P11511 whole entry, looked up): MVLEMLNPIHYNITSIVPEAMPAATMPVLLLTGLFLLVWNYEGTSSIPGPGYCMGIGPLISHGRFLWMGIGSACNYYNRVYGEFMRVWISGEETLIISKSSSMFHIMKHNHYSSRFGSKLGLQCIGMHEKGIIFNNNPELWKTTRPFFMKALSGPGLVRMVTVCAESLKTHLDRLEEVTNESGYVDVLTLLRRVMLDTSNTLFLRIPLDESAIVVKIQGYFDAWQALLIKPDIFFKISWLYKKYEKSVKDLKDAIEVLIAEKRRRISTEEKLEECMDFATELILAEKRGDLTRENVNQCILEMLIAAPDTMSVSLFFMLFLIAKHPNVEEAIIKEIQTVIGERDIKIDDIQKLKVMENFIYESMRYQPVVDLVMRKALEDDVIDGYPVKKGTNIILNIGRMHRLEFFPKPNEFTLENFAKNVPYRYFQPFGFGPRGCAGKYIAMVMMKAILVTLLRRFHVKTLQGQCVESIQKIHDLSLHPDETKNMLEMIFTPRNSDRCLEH
With `C=N[C@@H](C(=O)N[C@@H]1C(=O)N2[C@@H]1SC(C)(C)[C@@H]2C(=O)O)c1ccccc1`, the Potency entry was “inactive”.
Consider `O=C(O)/C=C/C(=O)Nc1ccc(S(=O)(=O)Nc2nccs2)cc1`, for which the Potency entry was “inactive”.
As for `O=c1[nH]c(=O)n([C@H]2C[C@H](O)[C@@H](CO)O2)cc1/C=C/Br`, the Potency entry is “inactive”.
As to `C[C@H](O)CN(C)C`, the Potency result is “inactive”.
For the compound `O=C1CC[C@@H](C(=O)N[C@H]2C[C@@H]2c2ccccc2)N1`, the Potency entry is “inactive”.
For `CC(C)C[C@H](NC(=O)[C@@H](COC(C)(C)C)NC(=O)[C@H](Cc1ccc(O)cc1)NC(=O)[C@H](CO)NC(=O)[C@H](Cc1c[nH]c2ccccc12)NC(=O)[C@H](Cc1cnc[nH]1)NC(=O)[C@@H]1CCC(=O)N1)C(=O)N[C@@H](CCCN=C(N)N)C(=O)N1CCC[C@H]1C(=O)NNC(N)=O`, the Potency entry was “inactive”.
For the compound `NC[C@H]1O[C@H](O[C@H]2[C@H](O)[C@@H](O[C@H]3O[C@H](CO)[C@@H](O)[C@H](N)[C@H]3O)[C@H](N)C[C@@H]2N)[C@H](N)C[C@@H]1O`, the Potency result was “inactive”.
Turning to `FC(F)(F)COCC(F)(F)F`, the Potency result was “inactive”.
Same read-out and setting: then `NCC[C@H](O)C(=O)N[C@@H]1C[C@H](N)[C@@H](O[C@H]2O[C@H](CN)CC[C@H]2N)[C@H](O)[C@H]1O[C@H]1O[C@H](CO)[C@@H](O)[C@H](N)[C@H]1O`, with “inactive”; and `CC(C)Cc1ccc([C@H](C)C(=O)O)cc1`, with “inactive”; and `O=P(O)(O)C(O)(Cn1ccnc1)P(=O)(O)O`, with “inactive”.
On to `NCC(O)CC(=O)O` (stereo unspecified), for which the Potency result was “inactive”.
As for `CNCC(=O)N[C@@H](CCCN=C(N)N)C(=O)N[C@H](C(=O)N[C@@H](Cc1ccc(O)cc1)C(=O)N[C@H](C(=O)N[C@@H](Cc1cnc[nH]1)C(=O)N1CCC[C@H]1C(=O)N[C@@H](C)C(=O)O)C(C)C)C(C)C`, the Potency result was “inactive”.
Take `CCC(NC(C)C)C(O)c1ccc(O)c(O)c1` (stereo unspecified): the Potency entry was “inactive”.
The same measure, in the same setting: then `CCCOC(=O)c1ccc(O)cc1`, with “inactive”; and `CC12CCC(C[N+](C)(CCC[N+](C)(C)C)C1)C2(C)C` (stereo unspecified), with “inactive”.
Take `COc1ccc(/C=N/NC(=O)c2ccncc2)c(C(=O)O)c1OC`: the Potency result is “inactive”.
In the case of `O=C1[O][Bi][O]c2ccccc21`, the Potency result was “inactive”.
The same measure, in the same setting: then `CC(=NCc1ccccc1)c1ccccc1O`, with “inactive”; and `C[C@H](NCCc1ccc(O)cc1)[C@H](O)c1ccc(O)cc1`, with “inactive”.
Consider `CCCC(CCC)C(=O)OC1C[C@H]2CC[C@@H](C1)[N+]2(C)C` (stereo partly specified), for which the Potency entry was “inactive”.
Regarding `CC(C)(S)C(=O)N[C@@H](CS)C(=O)O`, the Potency result is “inactive”.
As for `NC(=O)[C@H]1O[C@@H](O)[C@H](O)[C@@H](O)[C@@H]1O`, the Potency entry is “inactive”.
Same read-out and setting: then `CCCCCCCCCCCCCC(=O)OCC(COP(=O)([O-])OCC[N+](C)(C)C)OC(=O)CCCCCCCCCCCCC` (stereo unspecified), with “inactive”; and `CC(C)(COP(=O)(O)OP(=O)(O)OC[C@H]1O[C@@H](n2cnc3c(N)ncnc32)[C@H](O)[C@@H]1OP(=O)(O)O)C(O)C(=O)NCCC(=O)NCCS` (stereo partly specified), with “inactive”.
Same read-out and setting: then `NC(=S)NS(=O)(=O)c1ccc(N)cc1`, with “inactive”; and `C[S+](CC[C@H](N)C(=O)O)C[C@H]1O[C@@H](n2cnc3c(N)ncnc32)[C@H](O)[C@@H]1O` (stereo partly specified), with “inactive”.
Turning to `CC(C)(C)C(=O)OCC(=O)[C@H]1CC[C@H]2[C@@H]3CCC4=CC(=O)CC[C@]4(C)[C@H]3CC[C@]12C`, the Potency entry was “inactive”.
On to `C=CC(N)CCC(=O)O` (stereo unspecified), for which the Potency result is “inactive”.
`Cc1c(N)nc([C@H](CC(N)=O)NC[C@H](N)C(N)=O)nc1C(=O)N[C@H](C(=O)N[C@H](C)[C@@H](O)[C@H](C)C(=O)N[C@H](C(=O)NCCc1nc(-c2nc(C(=O)NCCCCN=C(N)N)cs2)cs1)[C@@H](C)O)[C@@H](O[C@@H]1O[C@@H](CO)[C@@H](O)[C@H](O)[C@@H]1O[C@H]1O[C@H](CO)[C@@H](O)[C@H](OC(N)=O)[C@@H]1O)c1cnc[nH]1`: the Potency result is “inactive”.
As for `CCOC(=O)COc1ccc2c(=O)cc(-c3ccccc3)oc2c1`, the Potency result was “inactive”.
Turning to `CO/N=C(\C(=O)N[C@@H]1C(=O)N2C(C(=O)[O-])=C(C[n+]3ccc(N)n3CCO)CS[C@H]12)c1csc(N)n1`, the Potency result is “inactive”.
For `NC(=O)CC[C@@H]1NC(=O)[C@H](Cc2ccccc2)NC(=O)[C@H](Cc2ccc(O)cc2)NC(=O)[C@@H](N)CSSC[C@@H](C(=O)N2CCC[C@H]2C(=O)N[C@@H](CCCN=C(N)N)C(=O)NCC(N)=O)NC(=O)[C@H](CC(N)=O)NC1=O`, the Potency entry was “inactive”.
On to `Cc1onc(-c2c(F)cccc2Cl)c1C(=O)N[C@@H]1C(=O)N2[C@@H]1SC(C)(C)[C@@H]2C(=O)O`, for which the Potency result is “inactive”.

Source of the values: PubChem BioAssay (Tox21).
